Experimental data: PubChem BioAssay (NCATS)
Records with an inconclusive call do not appear. Activity calls are given as the source filed them. Calls follow the shape of the dose curve; as a rule, active = well fitted inhibition curve with a large enough effect; inconclusive = small, poorly fitted or top-dose-only effect; inactive = flat fitted curve, though single readings scatter.

Tests used:
Test in all cases: qHTS profiling for inhibitors of Plasmodium falciparum proliferation (AID 504749);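 also: 0% = DMSO vehicle and full inhibition = artemisinin control; nearly all actives have a fitted effect of over 60% in size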
Details in all cases: P. falciparum in erythrocytes, SYBR Green DNA, 72 h; series mostly up to 28.7 µM
CP329 = test system: CP329
How it was run: (§1)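 Three-day growth assay of blood-stage parasites in erythrocytes (0.3% parasitemia, 2.5% hematocrit) at 37 C, 5% CO2, quantified by SYBR Green DNA staining after overnight detergent lysis.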

CP335 = test system: CP335
How it was run: as §1

DFO2036 = test system: DFO2036
How it was run: as §1

DIV14 = test system: DIV14
How it was run: as §1

DIV17 = test system: DIV17
How it was run: as §1

DIV30 = test system: DIV30
How it was run: as §1

Dd2 = test system: Dd2
How it was run: as §1

ECU = test system: ECU
How it was run: as §1

FAB9 = test system: FAB9
How it was run: as §1

GB4 = test system: GB4
How it was run: as §1

HB3 = test system: HB3
How it was run: as §1

ICS = test system: ICS
How it was run: as §1

JCK = test system: JCK
How it was run: as §1

N140 = test system: N140
How it was run: as §1

P93_24 = test system: P93_24
How it was run: as §1

P94_40 = test system: P94_40
How it was run: as §1

PAD = test system: PAD
How it was run: as §1

PC15 = test system: PC15
How it was run: as §1

PC26 = test system: PC26
How it was run: as §1

PC49 = test system: PC49
How it was run: as §1

c1ccc2c(c1)sc1ccccc12
inactive: Potency (CP329) | Potency (CP335) | Potency (DFO2036) | Potency (DIV14) | Potency (DIV17) | Potency (DIV30) | Potency (Dd2) | Potency (ECU) | Potency (FAB9) | Potency (GB4) | Potency (HB3) | Potency (ICS) | Potency (JCK) | Potency (N140) | Potency (P93_24) | Potency (P94_40) | Potency (PAD) | Potency (PC15) | Potency (PC26) | Potency (PC49)

Nc1nc(N)nc(NC2CC2)n1
inactive: Potency (CP329) | Potency (CP335) | Potency (DFO2036) | Potency (DIV14) | Potency (DIV17) | Potency (DIV30) | Potency (Dd2) | Potency (ECU) | Potency (FAB9) | Potency (GB4) | Potency (HB3) | Potency (ICS) | Potency (JCK) | Potency (N140) | Potency (P93_24) | Potency (P94_40) | Potency (PAD) | Potency (PC15) | Potency (PC26) | Potency (PC49)

O=C(Nc1ccc(Br)cc1)c1cc(Br)cc(Br)c1O
inactive: Potency (CP329) | Potency (CP335) | Potency (DFO2036) | Potency (DIV14) | Potency (DIV17) | Potency (DIV30) | Potency (Dd2) | Potency (ECU) | Potency (FAB9) | Potency (GB4) | Potency (HB3) | Potency (ICS) | Potency (JCK) | Potency (N140) | Potency (P93_24) | Potency (P94_40) | Potency (PAD) | Potency (PC15) | Potency (PC26) | Potency (PC49)

CCCC(C)(COC(N)=O)COC(N)=O
inactive: Potency (CP329) | Potency (CP335) | Potency (DFO2036) | Potency (DIV14) | Potency (DIV17) | Potency (DIV30) | Potency (Dd2) | Potency (ECU) | Potency (FAB9) | Potency (GB4) | Potency (HB3) | Potency (ICS) | Potency (JCK) | Potency (N140) | Potency (P93_24) | Potency (P94_40) | Potency (PAD) | Potency (PC15) | Potency (PC26) | Potency (PC49)

CCC1(c2ccccc2)C(=O)N(COC)C(=O)N(COC)C1=O
inactive: Potency (CP329) | Potency (CP335) | Potency (DFO2036) | Potency (DIV14) | Potency (DIV17) | Potency (DIV30) | Potency (Dd2) | Potency (ECU) | Potency (FAB9) | Potency (GB4) | Potency (HB3) | Potency (ICS) | Potency (JCK) | Potency (N140) | Potency (P93_24) | Potency (P94_40) | Potency (PAD) | Potency (PC15) | Potency (PC26) | Potency (PC49)

O=c1oc2ccccc2c(O)c1Cc1c(O)c2ccccc2oc1=O
inactive: Potency (CP329) | Potency (CP335) | Potency (DFO2036) | Potency (DIV14) | Potency (DIV17) | Potency (DIV30) | Potency (Dd2) | Potency (ECU) | Potency (FAB9) | Potency (GB4) | Potency (HB3) | Potency (ICS) | Potency (JCK) | Potency (N140) | Potency (P93_24) | Potency (P94_40) | Potency (PAD) | Potency (PC15) | Potency (PC26) | Potency (PC49)

CN1C(=O)CCS(=O)(=O)C1c1ccc(Cl)cc1 (centres undefined)
inactive: Potency (CP329) | Potency (CP335) | Potency (DFO2036) | Potency (DIV14) | Potency (DIV17) | Potency (DIV30) | Potency (Dd2) | Potency (ECU) | Potency (FAB9) | Potency (GB4) | Potency (HB3) | Potency (ICS) | Potency (JCK) | Potency (N140) | Potency (P93_24) | Potency (P94_40) | Potency (PAD) | Potency (PC15) | Potency (PC26) | Potency (PC49)

CN1C(=O)COc2c(C(=O)NC3CN4CCC3CC4)cc(Cl)cc21 (centres undefined)
inactive: Potency (CP329) | Potency (CP335) | Potency (DFO2036) | Potency (DIV14) | Potency (DIV17) | Potency (DIV30) | Potency (Dd2) | Potency (ECU) | Potency (FAB9) | Potency (GB4) | Potency (HB3) | Potency (ICS) | Potency (JCK) | Potency (N140) | Potency (P93_24) | Potency (P94_40) | Potency (PAD) | Potency (PC15) | Potency (PC26) | Potency (PC49)

Nc1ccccc1C(=O)O
inactive: Potency (CP329) | Potency (CP335) | Potency (DFO2036) | Potency (DIV14) | Potency (DIV17) | Potency (DIV30) | Potency (Dd2) | Potency (ECU) | Potency (FAB9) | Potency (GB4) | Potency (HB3) | Potency (ICS) | Potency (JCK) | Potency (N140) | Potency (P93_24) | Potency (P94_40) | Potency (PAD) | Potency (PC15) | Potency (PC26) | Potency (PC49)

C[C@]12CC[C@@H]3c4ccc(OC(=O)N(CCCl)CCCl)cc4CC[C@H]3[C@@H]1CC[C@@H]2O
inactive: Potency (CP329) | Potency (CP335) | Potency (DFO2036) | Potency (DIV14) | Potency (DIV17) | Potency (DIV30) | Potency (Dd2) | Potency (ECU) | Potency (FAB9) | Potency (GB4) | Potency (HB3) | Potency (ICS) | Potency (JCK) | Potency (N140) | Potency (P93_24) | Potency (P94_40) | Potency (PAD) | Potency (PC15) | Potency (PC26) | Potency (PC49)

O=C(O)CCCc1ccc(N(CCCl)CCCl)cc1
inactive: Potency (CP329) | Potency (CP335) | Potency (DFO2036) | Potency (DIV14) | Potency (DIV17) | Potency (DIV30) | Potency (Dd2) | Potency (ECU) | Potency (FAB9) | Potency (GB4) | Potency (HB3) | Potency (ICS) | Potency (JCK) | Potency (N140) | Potency (P93_24) | Potency (P94_40) | Potency (PAD) | Potency (PC15) | Potency (PC26) | Potency (PC49)

NCCc1ccc(O)cc1
inactive: Potency (CP329) | Potency (CP335) | Potency (DFO2036) | Potency (DIV14) | Potency (DIV17) | Potency (DIV30) | Potency (Dd2) | Potency (ECU) | Potency (FAB9) | Potency (GB4) | Potency (HB3) | Potency (ICS) | Potency (JCK) | Potency (N140) | Potency (P93_24) | Potency (P94_40) | Potency (PAD) | Potency (PC15) | Potency (PC26) | Potency (PC49)

CCCCC/C=C\C/C=C\C/C=C\C/C=C\CCCC(=O)NCC(=O)O
inactive: activity, negative = inhibition (CP329) 5.14% [at 2.67 µM] | activity, negative = inhibition (CP335) 3% [at 2.67 µM] | activity, negative = inhibition (DFO2036) 8.68% [at 2.67 µM] | activity, negative = inhibition (DIV14) 7.6% [at 2.67 µM] | activity, negative = inhibition (DIV17) 1.26% [at 2.67 µM] | activity, negative = inhibition (DIV30) -7.28% [at 2.67 µM] | activity, negative = inhibition (Dd2) 0.222% [at 2.67 µM] | activity, negative = inhibition (ECU) -2.86% [at 2.67 µM] | activity, negative = inhibition (FAB9) 0.295% [at 2.67 µM] | activity, negative = inhibition (GB4) 5.94% [at 2.67 µM] | activity, negative = inhibition (HB3) -4.91% [at 2.67 µM] | activity, negative = inhibition (ICS) -4.84% [at 2.67 µM] | activity, negative = inhibition (JCK) 0.614% [at 2.67 µM] | activity, negative = inhibition (N140) -7.13% [at 2.67 µM] | activity, negative = inhibition (P93_24) -5.2% [at 2.67 µM] | activity, negative = inhibition (P94_40) -8.27% [at 2.67 µM] | activity, negative = inhibition (PAD) 4.88% [at 2.67 µM] | activity, negative = inhibition (PC15) 6.96% [at 2.67 µM] | activity, negative = inhibition (PC26) 8.23% [at 2.67 µM]
